Source: PubChem
TDP1 cell noCPT = qHTS for Inhibitors of human tyrosyl-DNA phosphodiesterase 1 (TDP1): qHTS in cells in absence of CPT | AID 686978, 2013 | 15% of 420,000 active | Potency, µM (doses to about 46.2 µM), inactives show at the top dose activity change, negative = growth inhibition, usual class: inhibitors | DT40 Tdp1-/- hTDP1 cells, no CPT, ATP luminescence, 48 h; note: nearly all actives have a fitted effect of over 55% in size
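Chicken DT40 Tdp1-/- cells complemented with human TDP1, screened without camptothecin (DMSO vehicle only), 400 cells/well. Compounds pin-transferred, cells incubated at 37 °C for at least 48 hr. Growth read as ATP-dependent luminescence (CellTiter-Glo, 30 min at RT).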
12-LOX inh = blocks human arachidonate 12S-lipoxygenase. AID 1671190. purified 12hLO, xylenol orange hydroperoxide absorbance. P18054. Potency, µM (highest dose often 108 µM), for the others: top-dose activity change, negative = inhibition, usual class: inhibitors. 1.1% of 580,000 active
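Purified human 12hLO (150 nM final) in 25 mM Hepes, 0.01% Triton X-100, pH 7.0 was preincubated 15 min at room temperature with compound. Then 40 uM arachidonic acid was added, 30 min. Hydroperoxide was read by Fe-XO absorbance ratio 573/405 nm.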
RORg inh = inhibitors of mouse ROR gamma transcriptional activity | P51450 | Drosophila S2 Gal4-RORgamma UAS-luciferase reporter, 20 h | Potency, µM (series often up to 53.6 µM), for inactives: at the highest dose activity change, negative = inhibition, actives largely listed as inhibitors | 5.4% of 310,000 active | AID 2551; note: nearly all actives have a fitted effect of over 60% in size
Target sequence (P51450 whole entry, looked up, the tested form may be a part): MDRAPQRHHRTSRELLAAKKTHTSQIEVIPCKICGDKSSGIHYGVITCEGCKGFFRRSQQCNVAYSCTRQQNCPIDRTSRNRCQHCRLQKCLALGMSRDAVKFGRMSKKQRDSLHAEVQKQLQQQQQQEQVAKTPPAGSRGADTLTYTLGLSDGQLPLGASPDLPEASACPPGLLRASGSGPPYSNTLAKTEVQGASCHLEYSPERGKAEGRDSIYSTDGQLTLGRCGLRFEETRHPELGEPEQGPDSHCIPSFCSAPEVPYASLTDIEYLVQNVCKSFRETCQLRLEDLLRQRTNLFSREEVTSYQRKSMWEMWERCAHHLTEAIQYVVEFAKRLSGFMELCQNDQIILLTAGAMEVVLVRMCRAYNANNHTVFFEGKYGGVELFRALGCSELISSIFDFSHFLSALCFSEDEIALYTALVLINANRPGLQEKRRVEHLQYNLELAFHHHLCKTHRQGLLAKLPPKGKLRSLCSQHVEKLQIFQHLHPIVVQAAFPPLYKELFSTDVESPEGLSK
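Read-out: Photinus luciferase luminescence; inhibitors lower reporter signal. Insect Schneider cells with Gal4-ROR gamma fusion under metallothionein promoter, UAS reporter; 700 uM final copper sulfate induction, 20 hr, ambient temperature.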
DT40 TDP1 CPT = growth inhibition of DT40 Tdp1-/-;hTDP1 cells with camptothecin (screen for TDP1 inhibitors); chicken DT40 Tdp1-/-;hTDP1 cells + 20 nM CPT, ATP luminescence, 48 h; Potency, µM (top dose mostly 46.2 µM), for inactives: top-dose activity change, negative = growth inhibition, most hits filed as inhibitors; 12% of 420,000 active; note: nearly all actives have a fitted effect of over 55% in size
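Chicken DT40 Tdp1-/- cells complemented with human TDP1, 400 cells/well, exposed to compounds plus 20 nM camptothecin for at least 48 h at 37 C; viability read as ATP content by CellTiter-Glo luminescence.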
ELG1 DNA repair = inhibitors of ELG1-dependent DNA repair in HEK293T cells; HEK293T ELG1-luciferase reporter, luminescence, 16 h; DNA damage induced by 5-fluorouridine; Potency, µM (titrated, usually from 46.1 µM), for the others: at the top dose activity change, negative = inhibition, most hits filed as inhibitors; 2.3% of 330,000 active; AID 504467; note: nearly all actives have a fitted effect of over 55% in size
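HEK293T cells expressing luciferase-tagged ELG1 (2,000/well) received 5-Fluorouridine plus compound or DMSO for 16 hr at 37 °C. Luciferase was read by ONE-Glo luminescence after 30 min at room temperature.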
VP16 counter = counter-screen for ROR gamma inhibitors: Gal4-VP16 reporter; Drosophila S2 Gal4-VP16 UAS-luciferase, luminescence, 20 h; Potency, µM (series often up to 53.6 µM), inactives show at the highest dose activity, negative = inhibition, hits mostly inhibitors; 3.5% of 310,000 active; AID 2546;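 note: Gal4-VP16 expression switched on by copper sulfate through the metallothionein promoter; nearly all actives have a fitted effect of over 50% in size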
Active calls of the source: *; ? = inconclusive; / = no result shown; [ ] = another dose, or the depositor's remark. Most compounds without a hit are left out; they make up all but 15% or so of the library. Calls come from the whole dose curve; as a rule, active = well fitted curve in the direction sought with a large enough effect; inconclusive = small, poorly fitted or top-dose-only effect, or another doubt; inactive = no such curve, though single readings can be large; an effect the other way counts as inactive or inconclusive. % is set by controls: 0 for no effect and ±100 for the full control effect; potency is the fitted concentration of half-maximal effect.

SMILES | TDP1 cell noCPT | 12-LOX inh | RORg inh | DT40 TDP1 CPT | ELG1 DNA repair | VP16 counter
O=C(Nc1ccc(-c2cnc(C3CC3)o2)cc1)c1ccc(F)cc1 | / | -5% | / | / | / | /
O=C(COC(=O)C1(c2ccccc2F)CCCC1)NCc1ccc2c(c1)OCO2 | ? | -20% | 32% | ? | ? | -30%
CCN(CC(=O)Nc1c(F)cccc1F)C(=O)c1cccc(S(=O)(=O)N(C)c2ccccc2)c1 | 15µM* | -11% | / | 13µM* | -3% | /
O=C1CC2CCCC(C1)N2C(=O)N1CCCC1 | / | 19%[176 µM] | / | / | / | /
CCc1ccc(C=C2SC(=S)N(CCCC(=O)Nc3ccc(C(=O)O)cc3)C2=O)cc1 | 18µM* | ? | / | ? | / | /
COc1ccccc1-n1cnc2cc(NCc3cccs3)ccc21 | 0.92µM* | -16% | ? | 0.73µM* | ? | -19%
COc1cc2cnc(-c3ccccc3)cc2cc1OC | ? | -24% | / | 18µM* | ? | /
O=C(O)CC(NCc1ccccc1)c1ccccc1 (stereo not given) | / | -30% | / | / | / | /
O=C(Nc1ccc2oc(=O)ccc2c1)c1ccccc1 | / | 16% | / | / | / | /
Cc1ccccc1-c1cc(C(=O)NCc2ccc3c(c2)OCO3)nn1CC1CC(c2cccc([N+](=O)[O-])c2)=NO1 (stereo not given) | ? | -18% | / | -7% | -26% | /
O=C(CCc1ccccc1)OCCN1CCOCC1 | -3% | ? | 7% | 2% | 6% | -15%
COc1ccccc1C(=O)NCCn1cc(SCc2ccc(C)cc2)c2ccccc21 | ? | -4% | / | 23µM* | / | /
O=C(c1ccccc1F)N1CCCN(c2nc3ncccc3o2)CC1 | / | 8% | / | / | / | /
CCCCCC(=O)Nc1cccc2ccccc12 | -1% | -13% | 9% | -17% | 21% | -13%
COCCNc1nc(NCc2cccc(OC)c2OC)c2sccc2n1 | 12µM* | 7% | / | ? | / | /
O=C(C1=C[C@H](c2ccccc2)C[C@H](OCc2ccc(CO)cc2)O1)N1CCN(Cc2ccccc2)CC1 | ? | -8% | 8% | ? | ? | 4%
Cc1cc(NC(=O)c2cccc(S(=O)(=O)N(C)C)c2)n(-c2ccccn2)n1 | 23µM* | 4% | -8% | 15µM* | ? | 1%
Cc1ccccc1OCCn1c(=O)oc2ccccc21 | -22% | -18% | 21% | -14% | 22% | 14%
CC(C)c1ccccc1NC(=S)N1CCN(Cc2ccc3c(c2)OCO3)CC1 | 2% | -9% | 11µM* | 20% | ? | ?
CC(C)CC(c1nnnn1CC1CCCO1)N1CCN(c2cccc(Cl)c2)CC1 (stereo not given) | 16µM* | 0% | ? | 26µM* | 2% | -1%
O=C(NCc1ccc2c(c1)OCO2)c1ccc2c(c1)N(Cc1c(F)cccc1Cl)C(=O)CS2 | 23µM* | -9% | 21% | ? | ? | ?
CC(/C=C(\NC(=O)c1ccccc1)C(=O)N=Nc1c(O)[nH]c2ccc(C)cc12)=C\c1ccccc1 | 8.2µM* | -11% | ? | 8.2µM* | ? | -1%
O=S(=O)(c1ccccc1Cl)N1CCN(c2nc(-c3cccs3)nc3ccccc23)CC1 | 10µM* | / | / | 7.9µM* | / | /
Cc1ccc(-c2nc(C#N)c(NCC(c3cccs3)N(C)C)o2)cc1 (stereo not given) | / | -34% | / | / | / | /
Cc1ccc(C)c(CSc2cn(CCNC(=O)c3cccs3)c3ccccc23)c1 | 23µM* | -23% | / | ? | / | /
SMILES | TDP1 cell noCPT | 12-LOX inh | RORg inh | DT40 TDP1 CPT | ELG1 DNA repair | VP16 counter
COc1ccccc1-c1ccc(=O)n(Cc2ccccc2F)n1 | / | -5% | / | / | / | /
COc1ccc(C)cc1-n1[nH]nnc1=S | 8% | ? | -35% | -2% | -6% | -18%
CSc1nc(N)nc2c1ncn2CC(=O)Nc1ccc(C)c(C)c1 | 15µM* | -4% | / | 13µM* | 6.5µM* | /
CCN(CC)CC1CCN(C(=O)c2cc(=O)[nH]c3ccccc23)CC1 | / | 59% | / | / | / | /
Cn1c(=O)[nH]cc(CC(=O)N2C[C@H](C3CC3)[C@@H](N)C2)c1=O | / | 7% | / | / | / | /
C1=Cc2ccccc2/C1=C\c1cc[cH-]c1.[Fe+2].c1cc[cH-]c1 | ? | / | / | 11µM* | / | /
COC(=O)[C@H]1[C@H](CO)[C@H]2Cn3c(ccc(Br)c3=O)[C@H]2N1Cc1ccccc1Cl | / | 35µM* | / | / | / | /
Cc1ccc(S(=O)(=O)Nc2ccc(-n3cnnn3)cc2)c(C)c1 | ? | ? | / | ? | -14% | /
COc1cc(/C=C/C(O)=C/C(=O)/C=C/c2ccc(O)cc2)ccc1O | ? | 13µM* | / | 18µM* | ? | /
COc1ccc(-c2cnn3c(N)c(S(=O)(=O)C(C)(C)C)cnc23)cc1 | ? | -10% | 11µM* | -15% | 10% | ?
COC(=O)/C=C1\SC(=NC(=O)c2cccc(Cl)c2)NC1=O | ? | ? | -28% | 21µM* | 0% | 1%
CC(=O)Nc1cc(-c2ccsc2)cn2c(-c3ccc(F)cc3)cnc12 | 18µM* | ? | / | 16µM* | / | /
COc1ccc(-c2cc(C(F)(F)F)nc(NCCc3ccccc3)n2)cc1 | 26µM* | -9% | / | 23µM* | / | /
CCCCC1=CC2=C(c3ccco3)C(=O)C(C)(OC(=O)c3ccc(OC)cc3)C(=O)C2=CN1c1ccccc1 (stereo not given) | ? | / | 1% | 23µM* | -1% | 2%
O=C(Cc1ccc(Br)cc1)Nc1cccc(S(=O)(=O)N2CCCCC2)c1 | 15µM* | 5% | / | ? | / | /
NC(Cc1ccccc1)c1csc(Nc2ccc(C(=O)NCCCO)cn2)n1 (stereo not given) | ? | 20% | / | ? | / | /
Cn1nc(C(=O)NCC(c2cccs2)N2CCOCC2)c2ccccc2c1=O (stereo not given) | 16µM* | -6% | / | 26µM* | -24% | /
COc1ccc(Oc2coc3cc(OC(=O)c4ccc5c(c4)OCO5)ccc3c2=O)cc1 | / | 118% | / | / | / | /
